Reference: PubChem BioAssay (Tox21)
Where “and” joins values, the source holds several entries; their conditions need not be identical. Identical values can stand only once. A number with no mark means an inactive call. Records with an inconclusive call do not appear. Where a call stands in place of a potency, no number is given. Calls of active or inactive are those of the source. Unless noted, the call rests on the fitted dose curve; in most records, active means well fitted curve in the direction sought with a large enough effect in the repeat runs; inconclusive means weak or mixed curves; inactive means no such curve, though single readings can be large; an effect the other way counts as inactive or inconclusive.

Key:
[1] = qHTS assay to identify small molecule antagonists of the constitutive androstane receptor (CAR) signaling pathway - cell viability counter screen (AID 1224837); further: nearly all actives have a fitted effect of over 45% in size; further: potency means the concentration at half of the fitted maximal effect
Summary of the method: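 HepG2-CYP2B6-hCAR cells, 2500/well, 4 hr pre-incubation; compound titration, 15 conc.; CITCO 50 nM final; 23 hr, 37 C/5% CO2; CellTiter-Fluor, fluorescence intensity.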

[2] = molecular target: Nuclear receptor subfamily 1 group I member 3 (Homo sapiens) (UniProt Q14994); test: qHTS assay to identify small molecule antagonists of the constitutive androstane receptor (CAR) signaling pathway (AID 1224838);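 further: HepG2 cells stably expressing hCAR with CYP2B6 luciferase reporter stimulated by CITCO; nearly all actives have a fitted effect of over 40% in size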; further: potency means the concentration at half of the fitted maximal effect
Summary of the method: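 HepG2-CYP2B6-hCAR cells; 4 h pre-incubation; cpd (15 conc) + CITCO 50 nM final; 24 h, 37 C/5% CO2; ONE-Glo, luminescence.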

[3] = molecular target: Nuclear receptor subfamily 1 group I member 3 (Homo sapiens) (UniProt Q14994); test: qHTS assay to identify small molecule agonists of the constitutive androstane receptor (CAR) signaling pathway (AID 1224839);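 further: HepG2 cells stably carrying human CAR and a CYP2B6 luciferase reporter; nearly all actives have a fitted effect of over 15% in size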
Summary of the method: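 HepG2 cells stably co-transfected with hCAR and a CYP2B6-2.2kb luciferase reporter; compounds at 15 concentrations with 0.75 uM PK11195 present. After 24 hr at 37 C, luciferase read by ONE-Glo luminescence.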

[4] = qHTS assay to identify small molecule antagonists of the estrogen related receptor signaling pathway with the pleiotropic PPARgamma coactivator (PGC) from Tox21 10K library - cell viability counter screen (AID 1224840; active means well fitted cell-killing curve with a large enough effect in the repeat runs, not every such curve was filed as active; further: nearly all actives have a fitted effect of over 40% in size; further: potency means the concentration at half of the fitted maximal effect)
Summary of the method: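 PGC/ERR cells, 2,000/well; 6 h pre-incubation 37 C/5% CO2; cpd in DMSO via pin tool; 17.5 h 37 C; CellTiter-Fluor, 30 min; fluorescence.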

[5] = molecular target: Thyrotropin receptor (Homo sapiens) (UniProt P16473); test: qHTS assay to identify small molecule agonists of the thyroid stimulating hormone receptor (TSHR) signaling pathway (AID 1224843; calls by dose curve; further: nearly all actives have a fitted effect of over 45% in size)
Summary of the method: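 TSHR-expressing HEK293 cells (800 per well) were exposed to compounds for 30 min at room temperature. cAMP was then detected by HTRF competition with cAMP-d2 and anti-cAMP cryptate, read after 1 h at room temperature. Fifteen concentrations, triplicate.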

[6] = qHTS assay to identify small molecule agonists of the hypoxia (HIF-1) signaling pathway - cell viability counter screen (AID 1224844; calls by dose curve; further: nearly all actives have a fitted effect of over 50% in size; further: potency means the concentration at half of the fitted maximal effect)
Summary of the method: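 ME-180 HRE-bla cells, 2,000/well, 0.5% dialyzed FBS; 5 hr settle, 17 hr compound at 37C/5% CO2; CCF4-AM reporter read first, then CellTiter-Glo luminescence after 30 min RT.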

[7] = qHTS assay to identify small molecule agonists of H2AX (AID 1224845; active means well fitted activation curve with a large enough effect in the signal ratio in the repeat runs, not every such curve was filed as active; the % refers to the signal ratio; further: potency means the concentration at half of the fitted maximal effect)
Summary of the method: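 Wild-type CHO-K1 cells plated overnight, then exposed 3 hr at 37C to compounds at 15 concentrations (0.76% DMSO). Lysed, then HTRF anti-pH2AX(S139)-cryptate/anti-H2AX-d2 detection after 24 hr at room temperature; emissions 665 and 620 nm.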

[8] = qHTS assay to identify small molecule agonists of H2AX - cell viability counter screen (AID 1224847; calls by dose curve; further: nearly all actives have a fitted effect of over 30% in size; further: potency means the concentration at half of the fitted maximal effect; on activity change, negative = cytotoxicity: top concentration of the series differs between compounds)
Summary of the method: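 CHO-K1 cells plated overnight at 37C, then exposed 3 h at 37C to compounds at 15 concentrations (0.76% DMSO final). Viability by CellTiter-Glo luminescence after 30 min at room temperature.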

[9] = qHTS RealTime-Glo MT Cell Viability Assay in HepG2 cells - 24 hour (AID 1224867); further: nearly all actives have a fitted effect of over 50% in size; further: potency means the concentration at half of the fitted maximal effect
Summary of the method: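 HepG2 cells (600/well) were dispensed with RealTime-Glo reagents, incubated 5 h at 37 °C, then treated with compounds in DMSO for up to 40 h. Nonlytic NanoLuc luminescence reflecting viable cells was read at each stated time point.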

[10] = qHTS RealTime-Glo MT Cell Viability Assay in HEK293 cells - 32 hour (AID 1224868); further: nearly all actives have a fitted effect of over 50% in size; further: potency means the concentration at half of the fitted maximal effect; on activity change, negative = cytotoxic: top concentration of the series differs between compounds
Summary of the method: (§1)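 HEK293 cells seeded with NanoLuc/prosubstrate reagent, rested 5 h at 37 C, then dosed and kept at 37 C up to 40 h. Nonlytic real-time luminescence from viable cells read at 0, 8, 16, 24, 32 and 40 h.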

[11] = A CellTox Green Cytotoxicity Assay to monitor cytotoxicity in HEK293 cells - 0 hour (AID 1224869); further: nearly all actives have a fitted effect of over 50% in size
Summary of the method: (§2)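 Nonlytic real-time cytotoxicity: HEK293 + CellTox Green reagent plated, 5 h preincubation, pintool compound addition (23 nL in DMSO), 37 C for 40 h, fluorescence measured at successive time points.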

[12] = qHTS RealTime-Glo MT Cell Viability Assay in HepG2 cells - 40 hour (AID 1224870); further: nearly all actives have a fitted effect of over 50% in size; further: potency means the concentration at half of the fitted maximal effect
Summary of the method: (§3)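 HepG2 cells mixed with RealTime-Glo MT reagents (NanoLuc plus cell-permeant prosubstrate) were seeded at 600 cells/well, incubated 5 h at 37 C/5% CO2, then pinned with compounds in DMSO; nonlytic luminescence tracked viability during 40 h treatment.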

[13] = A CellTox Green Cytotoxicity Assay to monitor cytotoxicity in HEK293 cells - 40 hour (AID 1224871); further: nearly all actives have a fitted effect of over 45% in size; further: potency means the concentration at half of the fitted maximal effect
Summary of the method: as §2

[14] = qHTS RealTime-Glo MT Cell Viability Assay in HEK293 cells - 16 hour (AID 1224872); further: nearly all actives have a fitted effect of over 50% in size; further: potency means the concentration at half of the fitted maximal effect; on activity change, negative = cytotoxicity: top concentration of the series differs between compounds
Summary of the method: as §1

[15] = qHTS RealTime-Glo MT Cell Viability Assay in HepG2 cells - 8 hour (AID 1224873); further: nearly all actives have a fitted effect of over 55% in size; further: potency means the concentration at half of the fitted maximal effect
Summary of the method: as §3

[16] = qHTS assay to identify small molecule agonists of the hypoxia (HIF-1) signaling pathway (AID 1224846; active means well fitted activation curve with a large enough effect in the signal ratio in the repeat runs, not every such curve was filed as active; the % refers to the signal ratio)
Summary of the method: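 Cell line: CellSensor HRE-bla ME-180; 2,000 cells/well; 0.5% dialyzed FBS; 5 h preincubation; DMSO compound pin transfer; 17 h, 37C, 5% CO2; CCF4-AM added; bla FRET signal scored for activation.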

[17] = qHTS assay to identify small molecule antagonists of the estrogen related receptor signaling pathway with the pleiotropic PPARgamma coactivator (PGC) from Tox21 10K library (AID 1224841; call rule not given here)
Summary of the method: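 PGC/ERR cell line, 2,000 cells/well; 6 h pre-incubation 37 C/5% CO2; compounds (DMSO) pinned in; 18 h, 37 C; One-Glo, 30 min RT; luminescence.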

[18] = qHTS assay to identify small molecule agonists of the estrogen related receptor signaling pathway with the pleiotropic PPARgamma coactivator (PGC) from Tox21 10K library (AID 1224842); further: nearly all actives have a fitted effect of over 15% in size
Summary of the method: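 PGC/ERR reporter cells (NTP line) were seeded 2,000 per well, rested 6 h at 37 C/5% CO2, then pin-dosed with compounds in DMSO for 18 h at 37 C; luciferase read by One-Glo luminescence after 30 min at room temperature.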

[19] = qHTS assay to identify small molecule antagonists of the estrogen related receptor (ERR) signaling pathway from Tox21 library (AID 1224848); further: nearly all actives have a fitted effect of over 50% in size
Summary of the method: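 Cells: ERR line, 2,000/well; 6 h preincubation 37 C/5% CO2. Cpd in DMSO via pin tool; 18 h, 37 C. ONE-Glo, 30 min RT, luminescence.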

[20] = qHTS assay to identify small molecule agonists of the estrogen related receptor (ERR) signaling pathway from Tox21 library (AID 1224849; calls by dose curve; further: nearly all actives have a fitted effect of over 15% in size); details: ERR reporter cell line, ONE-Glo luciferase, 18 h; at 92.4 µM (top of the series) unless noted
Summary of the method: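 ERR cells, 6 h pre-incubation 37 C/5% CO2; cpd in DMSO pinned; 18 h 37 C; ONE-Glo added, 30 min RT; luminescence read. Agonist mode, qHTS.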

Sequence of Nuclear receptor subfamily 1 group I member 3 (Homo sapiens) (Q14994 whole entry, looked up): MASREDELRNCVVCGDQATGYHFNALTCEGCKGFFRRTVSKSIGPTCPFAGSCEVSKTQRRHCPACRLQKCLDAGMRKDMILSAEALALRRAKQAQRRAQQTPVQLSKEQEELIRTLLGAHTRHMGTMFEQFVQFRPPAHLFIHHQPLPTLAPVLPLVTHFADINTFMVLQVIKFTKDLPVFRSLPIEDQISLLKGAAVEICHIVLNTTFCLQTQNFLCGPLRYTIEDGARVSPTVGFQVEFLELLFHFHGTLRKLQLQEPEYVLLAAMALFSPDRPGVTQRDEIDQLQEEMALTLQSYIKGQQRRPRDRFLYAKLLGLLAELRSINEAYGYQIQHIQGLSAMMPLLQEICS
Sequence of Thyrotropin receptor (Homo sapiens) (P16473 whole entry, looked up): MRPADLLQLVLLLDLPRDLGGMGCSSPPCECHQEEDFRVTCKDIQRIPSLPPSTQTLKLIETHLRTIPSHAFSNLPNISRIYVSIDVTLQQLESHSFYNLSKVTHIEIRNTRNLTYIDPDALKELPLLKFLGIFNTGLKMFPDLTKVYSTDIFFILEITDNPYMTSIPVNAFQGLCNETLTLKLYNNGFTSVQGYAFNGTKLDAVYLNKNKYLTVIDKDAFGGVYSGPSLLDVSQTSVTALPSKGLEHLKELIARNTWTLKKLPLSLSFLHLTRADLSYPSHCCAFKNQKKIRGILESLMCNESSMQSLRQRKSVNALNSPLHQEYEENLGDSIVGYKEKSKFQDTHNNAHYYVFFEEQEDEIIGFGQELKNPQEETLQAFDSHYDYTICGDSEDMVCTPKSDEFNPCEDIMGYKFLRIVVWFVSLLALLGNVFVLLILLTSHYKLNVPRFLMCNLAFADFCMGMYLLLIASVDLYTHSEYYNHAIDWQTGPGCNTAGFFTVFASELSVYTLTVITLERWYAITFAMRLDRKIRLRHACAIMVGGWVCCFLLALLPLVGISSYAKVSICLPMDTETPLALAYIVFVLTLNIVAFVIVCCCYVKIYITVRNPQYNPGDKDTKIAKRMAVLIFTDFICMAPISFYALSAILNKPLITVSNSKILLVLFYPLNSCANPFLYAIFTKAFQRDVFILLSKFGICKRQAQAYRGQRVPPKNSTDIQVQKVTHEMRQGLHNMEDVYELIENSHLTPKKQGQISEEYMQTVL

CCCCCCCCCCCCOC(=O)c1cc(O)c(O)c(O)c1
Potency [1]: 68.3 µM (active)
Potency [2]: 76.6 µM (active)
Potency [3]: inactive
Potency [4]: 30.5 µM (active) and 6.11 µM (active)
Potency [5]: inactive
Potency [6]: 48.8 µM (active) and 54.9 µM (active)
Potency [7]: 11.3 µM (active)
Potency [8]: 100 µM (active)
Potency [9]: 54.7 µM (active) and 49 µM (active)
Potency [10]: 3.87 µM (active) and 3.47 µM (active)
Potency [11]: inactive
Potency [12]: 54.9 µM (active)
Potency [13]: 34.5 µM (active) and 49 µM (active)
Potency [14]: 6.89 µM (active) and 5.49 µM (active)
Potency [15]: 48.8 µM (active) and 43.6 µM (active)

C/C=C/CO
Potency [1]: inactive
Potency [2]: inactive
Potency [3]: inactive
Potency [4]: inactive
Potency [5]: inactive
Potency [6]: inactive
Potency [7]: inactive
outcome [16]: inactive
Potency [9]: inactive
Potency [10]: inactive
Potency [11]: inactive
Potency [13]: inactive
Potency [15]: inactive

CCc1cccc(C)c1
Potency [1]: inactive
Potency [2]: inactive
Potency [3]: inactive
Potency [4]: inactive
Potency [5]: inactive
Potency [6]: inactive
outcome [16]: inactive
Potency [8]: inactive
Potency [9]: inactive
Potency [10]: inactive
Potency [11]: inactive
Potency [12]: inactive
Potency [13]: inactive

CC(C)(C)C1=CC(=O)C=C(C(C)(C)C)C1=O
Potency [1]: inactive
Potency [2]: inactive
Potency [3]: inactive
Potency [4]: inactive
Potency [5]: inactive
Potency [6]: inactive
Potency [7]: inactive
outcome [16]: inactive
Potency [8]: inactive
Potency [9]: inactive
Potency [10]: inactive
Potency [11]: inactive
Potency [12]: inactive
Potency [14]: inactive
Potency [15]: inactive

Cc1cccc(C)n1
Potency [1]: inactive
Potency [2]: inactive
Potency [3]: inactive
Potency [4]: inactive
Potency [5]: inactive
Potency [6]: inactive
Potency [7]: inactive
outcome [16]: inactive
Potency [8]: inactive
Potency [9]: inactive
Potency [10]: inactive
Potency [11]: inactive
Potency [12]: inactive
Potency [13]: inactive
Potency [14]: inactive
Potency [15]: inactive

CCCCCCCC(OC)OC
Potency [1]: inactive
Potency [2]: inactive
Potency [3]: inactive
Potency [4]: inactive
Potency [5]: inactive
Potency [6]: inactive
Potency [7]: inactive
outcome [16]: inactive
Potency [8]: inactive
Potency [9]: inactive
Potency [10]: inactive
Potency [14]: inactive
Potency [15]: inactive

CCN(CC)CCSC(=O)C(c1ccccc1)c1ccccc1
Potency [1]: inactive
Potency [2]: inactive
Potency [3]: inactive
Potency [4]: inactive
Potency [5]: inactive
Potency [6]: inactive
outcome [16]: inactive
Potency [9]: inactive
Potency [10]: inactive
Potency [12]: inactive
Potency [14]: inactive
Potency [15]: inactive

COc1ccccc1C=O
Potency [1]: inactive
Potency [2]: inactive
Potency [3]: inactive
Potency [4]: inactive
Potency [5]: inactive
Potency [6]: inactive
Potency [7]: inactive
outcome [16]: inactive
Potency [8]: inactive
Potency [9]: inactive
Potency [10]: inactive
Potency [11]: inactive
Potency [14]: inactive
Potency [15]: inactive

CCOC(=O)COc1ccc(C)cc1
Potency [1]: inactive
Potency [2]: inactive
Potency [3]: inactive
Potency [4]: inactive
Potency [5]: inactive
Potency [6]: inactive
Potency [7]: inactive
outcome [16]: inactive
Potency [8]: inactive
Potency [9]: inactive
Potency [10]: inactive
Potency [13]: inactive
Potency [14]: inactive
Potency [15]: inactive

N[C@@H](CSSC[C@H](N)C(=O)O)C(=O)O
activity change, negative = cytotoxicity [1]: -3.15% [at 0.349 µM]
activity, negative = inhibition [2]: -10.8% [at 0.349 µM]
activation [3]: -0.0368% [at 0.349 µM]
activity, negative = inhibition [17]: 16.2% [at 0.349 µM]
activation [18]: 4.81% [at 0.349 µM]
activation [5]: 2.51% [at 0.349 µM]
activity change, negative = cytotoxicity [6]: 25.3% [at 0.29 µM]
activity change, negative = cytotoxicity [8]: -5.28% [at 0.582 µM]
activity, negative = inhibition [19]: -3.98% [at 0.349 µM]
activity change, positive = activation [20]: -3.33% [at 0.349 µM]
activity change, negative = cytotoxicity [9]: -0.491% [at 0.29 µM]
cytotoxicity [11]: -2.52% [at 0.29 µM]
activity change, negative = cytotoxic [12]: -2.12% [at 0.29 µM]
cytotoxicity increase [13]: 3.14% [at 0.29 µM]
activity change, negative = cytotoxicity [14]: 13.2% [at 0.29 µM]

CCO[Si](CCCSSSSCCC[Si](OCC)(OCC)OCC)(OCC)OCC
Potency [1]: inactive
Potency [2]: inactive
Potency [3]: inactive
Potency [4]: inactive
Potency [6]: 19.5 µM (active)
Potency [7]: inactive
Potency [9]: inactive
Potency [10]: inactive
Potency [11]: inactive
Potency [12]: inactive
Potency [14]: inactive
Potency [15]: inactive

C[Si](C)(C)Cl
Potency [1]: inactive
Potency [2]: inactive
Potency [3]: inactive
Potency [17]: inactive
Potency [18]: inactive
Potency [5]: inactive
Potency [6]: inactive
Potency [7]: inactive
outcome [16]: inactive
Potency [8]: inactive
Potency [19]: inactive
Potency [9]: inactive
Potency [10]: inactive
Potency [11]: inactive
Potency [12]: inactive
Potency [13]: inactive
Potency [14]: inactive

CCOC(=O)CC(C)O (stereo not given)
Potency [1]: inactive
Potency [2]: inactive
Potency [3]: inactive
Potency [17]: inactive
Potency [18]: inactive
Potency [5]: inactive
Potency [7]: inactive
outcome [16]: inactive
Potency [8]: inactive
Potency [19]: inactive
activity change, positive = activation [20]: -9.04%
Potency [9]: inactive
Potency [10]: inactive
Potency [11]: inactive
Potency [12]: inactive
Potency [13]: inactive
Potency [14]: inactive
Potency [15]: inactive

CC(=O)C=O
Potency [1]: inactive
Potency [2]: inactive
Potency [3]: inactive
Potency [4]: inactive
Potency [6]: inactive
outcome [16]: inactive
Potency [8]: inactive
Potency [9]: inactive
Potency [11]: inactive
Potency [12]: inactive
Potency [13]: inactive
Potency [14]: inactive
Potency [15]: inactive
